Source: PubChem BioAssay
DT40 TDP1 CPT: qHTS for Inhibitors of human tyrosyl-DNA phosphodiesterase 1 (TDP1): qHTS in cells in presence of CPT | 420,000 tested, 12% active | AID 686979, 2013 | Potency, µM (titrated, usually from 46.2 µM), inactives show at the highest dose activity change, negative = growth inhibition, most hits filed as inhibitors | chicken DT40 Tdp1-/-;hTDP1 cells + 20 nM CPT, ATP luminescence, 48 h; also: potency is read from the fitted curve at half-maximal effect; nearly all actives have a fitted effect of over 55% in size
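Chicken DT40 Tdp1-/- cells stably complemented with human TDP1 were seeded at 400 cells/well in medium containing 20 nM camptothecin, exposed to pin-transferred compounds, and grown at 37 °C for at least 48 hr. Viability was read as ATP luminescence.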
TDP1 cell noCPT: qHTS for Inhibitors of human tyrosyl-DNA phosphodiesterase 1 (TDP1): qHTS in cells in absence of CPT | DT40 Tdp1-/- hTDP1 cells, no CPT, ATP luminescence, 48 h | Potency, µM (highest dose often 46.2 µM), for inactives: at the top dose activity change, negative = growth inhibition, most hits filed as inhibitors | 420,000 tested, 15% active | AID 686978, 2013; also: potency is read from the fitted curve at half-maximal effect; nearly all actives have a fitted effect of over 55% in size
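Readout: luminescence from CellTiter-Glo after 30 min in the dark at RT. Cells: DT40 Tdp1-/- with stable hTDP1, 400/well. Exposure: compounds alone, ≥48 hr, 37 °C.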
IL1B secr inh: qHTS for Inhibitors of Inflammasome Signaling: IL-1-beta AlphaLISA Primary Screen. THP-1 LPS/ATP IL-1B secretion, AlphaLISA, 16 h; stronger effect = lower value. activity change, % at 57.5 µM. AID 743279, 2014. 360,000 tested, 4.7% active; in the data active = activity change below about -50%; inconclusive = mostly about -30% to -49%
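Secreted IL-1B measured by AlphaLISA bead assay after 16 h compound exposure of THP-1 cells; compounds (final up to 57.5 uM) added 1 h before LPS (250 ng/mL) and ATP (1.25 mM) stimulation; lower signal means less secretion.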
HT1080 IDH1KD tx: qHTS for induction of synthetic lethality in tumor cells producing 2HG: qHTS for the HT-1080-IDH1KD cell line. 360,000 tested, 2% active. HT-1080 IDH1 knockdown viability, ATP luminescence, 48 h. AID 686971, 2013. Potency, µM (doses to about 46.1 µM), for inactives: at the highest dose activity, negative = toxicity, hits mostly cytotoxic;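 also: potency is read from the fitted curve at half-maximal effect; 0% = DMSO wells and -100% = cell-free medium wells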
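Viability of IDH1-knockdown HT-1080 fibrosarcoma cells was assessed by CellTiter-Glo after 48 h at 37 °C with titrated compound; concentration-effect curves were classified by fit quality and response size.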
HT1080NT lethal: qHTS for induction of synthetic lethality in tumor cells producing 2HG: qHTS for the HT-1080-NT fibrosarcoma cell line | HT-1080-NT fibrosarcoma viability, CellTiter-Glo ATP luminescence, 48 h | 360,000 tested, 1.6% active | Potency, µM (top dose mostly 46.1 µM), inactives show top-dose activity, negative = less viability, most hits filed as cytotoxic | AID 686970, 2013;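 also: NT is the 2HG producing partner of a matched IDH1 knockdown line; potency is read from the fitted curve at half-maximal effect; 0% = DMSO-treated cells and -100% = media-only wells without cells; nearly all actives have a fitted effect of over 55% in size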
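750 cells/well, RPMI + 5% FBS; 2 h settle, compound pin-transfer, 48 h at 37 degrees C. CellTiter-Glo 10 min RT, luminescence. Normalized to DMSO and media-only wells.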
An asterisk follows results filed as active; i = inactive; ? = inconclusive; · = not tested or not shown. An excerpt weighted towards active compounds, which were near 19% of everything screened. Unless noted, calls follow the shape of the dose curve; as a rule, active = well fitted curve in the direction sought with a large enough effect; inconclusive = small, poorly fitted or top-dose-only effect, or another doubt; inactive = no such curve, though single readings can be large; an effect the other way counts as inactive or inconclusive. Unless noted, % is scaled to controls: 0 for no effect and ±100 for the full control effect.

SMILES	DT40 TDP1 CPT	TDP1 cell noCPT	IL1B secr inh	HT1080 IDH1KD tx	HT1080NT lethal
COc1ccc(Cc2nc3ccccc3n2CC(=O)N/N=C/c2ccc(O)cc2)cc1OC	-2.5%	13.9%	36.1	8.7%	1.6%
O=C(NCCN1CCC(n2c(=O)[nH]c3ccccc32)CC1)c1cccc2c1-c1ccccc1C2=O	?	20.6µM*	-95.3*	5.7%	13.7%
O=C(O)c1cccc(N2C(=O)c3cc([N+](=O)[O-])cc4cc([N+](=O)[O-])cc(c34)C2=O)c1	?	?	-19.7	?	?
CN(CCNC(=O)C1CCCN(c2ncnc3c2nc2n3CCCCC2)C1)Cc1ccccc1 (stereo not drawn)	?	?	-12.5	-1.9%	-4.7%
COc1ccc(CC(=O)N(Cc2ccccc2)c2ccccc2)cc1S(=O)(=O)N1CCOCC1	16.4µM*	14.6µM*	i	1.1%	-3.2%
COc1ccc(OC)c(NC(=S)NN2CCN(C)CC2)c1	-3.3%	-21.9%	-24.1	-3.3%	-0.3%
COc1cccc2sc(N(CCCN(C)C)C(=O)c3ccc(S(=O)(=O)N4CCCc5ccccc54)cc3)nc12	?	?	-50.3*	?	18.4µM*
Cc1ccc(NC(=O)C2CCCN2C(=O)NCc2ccccc2)cc1 (stereo not drawn)	5.5%	0.2%	16.5	22.0%	9.4%
CCOCCCNC(=O)c1cnc2sc(N3CCCCCC3)nn2c1=O	1.8%	-18.3%	·	·	·
CCCNC(=O)C1(C)CCCN(Cc2cc(-c3ccccc3)nn2C)C1 (stereo not drawn)	?	16.4µM*	-7.6	2.9%	0.0%
CCOc1ccccc1C(=O)NC1CC2CCCC(C1)N2C1CC1 (stereo not drawn)	-26.1%	-24.1%	22.2	-1.7%	-2.8%
Cc1ccc(C(=O)NCc2ccc3c(c2)CCN3C(=O)c2ccc(C)cc2)cc1	20.6µM*	18.4µM*	·	·	·
CC(O)c1cccc(NC(=O)CC(c2ccccc2)c2ccccc2)c1 (stereo not drawn)	9.2µM*	9.2µM*	-5.6	3.1%	3.0%
COc1ccc(C)cc1S(=O)(=O)N1CCCC(C(=O)NC2CC2)C1 (stereo not drawn)	15.8%	2.3%	9.6	-0.1%	2.9%
Cc1ccc(Cn2c(C(=O)O)c(CNCCc3cccs3)c3ccc(C)cc32)cc1	?	-20.8%	·	·	·
COc1ccccc1OCCNC(=O)CCS(=O)(=O)c1ccccc1	-3.3%	-0.6%	3.3	19.1%	14.9%
Cc1cc(C)nc(SCc2nnc(SCC(=O)Nc3nc(-c4ccccc4)cs3)n2C)n1	?	25.9µM*	2.8	0.3%	-6.3%
COc1ccc(C2/C=C\CN(CC(C)(C)C)CC(=O)N2Cc2ccc(F)cc2)cc1 (stereo not drawn)	?	?	-10.7	-2.0%	1.6%
COc1ccc(-c2onc(C)c2C)cc1S(=O)(=O)NCC1CCN(Cc2cc(C)ccc2C)CC1	?	16.4µM*	·	·	·
COCCCNCC(O)C(F)(F)F (stereo not drawn)	-11.8%	2.5%	25.3	-9.0%	0.0%
O=C(Cc1ccc(Cl)cc1Cl)Nc1ccncc1	11.6µM*	?	-3.2	-23.9%	-15.6%
Cc1cc(C(=O)N2CCN(c3ccccc3Cl)CC2)c(C)o1	20.6µM*	11.6µM*	?	-16.6%	-23.6%
CCOc1c(Br)cc(CNCc2cccs2)cc1OC	26.4%	-17.4%	14.8	-3.7%	-1.6%
CCOP(=O)(OCC)c1nc(-c2ccc(Cl)cc2Cl)oc1N1CCOCC1	?	?	-19.5	0.7%	-3.0%
COCc1c(C(=O)N2CCN(c3ncccn3)CC2)oc2ccccc12	14.6µM*	?	10.1	3.6%	-0.3%
SMILES	DT40 TDP1 CPT	TDP1 cell noCPT	IL1B secr inh	HT1080 IDH1KD tx	HT1080NT lethal
Cc1ccccc1NC(=S)NC(C)CCc1ccccc1 (stereo not drawn)	?	20.6µM*	-5.8	7.9%	-1.1%
CCc1cc(C(=O)N2CCc3c([nH]c4ccccc34)C2c2ccc(OC)cc2F)no1 (stereo not drawn)	?	23.1µM*	?	-29.8%	?
COc1cccc(OC)c1OCCN1CCC(C(=O)NC(c2ccccc2)c2ncccc2C)CC1 (stereo not drawn)	?	?	-0.2	-26.3%	-26.9%
CC(C)CNc1ncnc2c1ncn2[C@H]1CN(Cc2ccc3c(c2)OCO3)C[C@@H](CO)O1	?	-23.1%	6.2	22.8%	?
O=C(CCC(=O)Nc1ccccc1Cl)NN=C1CCCC1	-6.1%	20.5%	23.4	0.5%	3.0%
CCOc1ccccc1C(=O)Nc1ccc(C(=O)c2ccccc2)cc1	23.1µM*	?	-2.3	0.1%	-11.8%
CCN1CCN(C(=S)NC(=O)c2cc(OC)c(OC)c(OC)c2)CC1	6.9%	-1.7%	17.8	5.0%	4.1%
Cc1ccc(S(=O)(=O)Nc2cccnc2)cc1	?	29.1µM*	22.4	-0.6%	0.0%
CC1(C)N=C(N)N=C(N)N1c1ccccc1	0.731µM*	0.13µM*	-7.2	1.64µM*	3.66µM*
CCOc1ccc(-c2n[nH]c(C)c2Oc2ccc(OC)cc2)c(O)c1	20.6µM*	10.3µM*	-27.6	?	?
CCSc1ncc(Cl)c(C(=O)N(Cc2ccccc2)Cc2ccco2)n1	?	16.4µM*	·	·	·
COc1ccc(-c2nn(-c3ccccc3)cc2CNC[C@H]2O[C@@H](n3cnc(C(N)=O)n3)[C@H](O)[C@@H]2O)cc1	-10.9%	-28.9%	?	4.3%	-6.1%
O=C(NCCC1CCCCN1S(=O)(=O)c1ccccc1)C(=O)NC1CC1 (stereo not drawn)	0.8%	-2.0%	-13.7	1.3%	10.5%
CC1(C2CCC3(C)OC3C2)CO1 (stereo not drawn)	-3.8%	-1.3%	0.4	23.5%	6.7%
O=C(CSc1nc2ccc([N+](=O)[O-])cc2[nH]1)NC1CCCCCC1	-15.2%	?	-84.3*	?	?
CC(=O)c1cccc(S(=O)(=O)N2CCCC(c3nc4c(nnn4Cc4ccc(C)cc4)c(=O)[nH]3)C2)c1 (stereo not drawn)	?	-28.4%	-54.6*	?	-26.7%
COc1ccc(CC(=O)Nc2ccc(S(=O)(=O)N3CCC(C)CC3)cc2)c(OC)c1	?	8.2µM*	-9.7	-2.9%	-14.0%
CCc1cccc(NC(=O)C2CCN(S(=O)(=O)c3ccc4c(c3)CC(C)N4C(C)=O)CC2)c1 (stereo not drawn)	16.4µM*	20.6µM*	-0.3	-3.9%	-7.2%
Cc1ccc(NC(=O)CSc2nnc(-c3cc4occc4n3C)n2-c2ccccc2C)cc1F	25.9µM*	16.4µM*	·	·	·
O=C(NCCOc1ccccc1F)c1cc([N+](=O)[O-])ccc1N1CCOCC1	5.17µM*	3.66µM*	13.9	8.2µM*	6.51µM*
COc1ccc(CCNC(=O)c2ccc(NC(=O)CC3SC(N4CCCCC4)=NC3=O)cc2)cc1 (stereo not drawn)	-14.6%	?	-8.0	-0.3%	-3.3%
